{
  "source": "PubChem BioAssay AID743446",
  "about": "(Broad Institute, 2014)",
  "note": "Results with a measured potency or affinity are listed apart. Unmarked numbers belong to inactive results. The rule behind the calls is not given here.",
  "data": [
    {"assay": "HEK293 cell cytotoxicity, dose response, cytotoxicity control, plate reader, cherry-picked samples (AID 743446)", "settings": "stronger effect = lower value; at 26 µM unless noted", "values": [
      {"smiles": "COCCn1c(C)cc(C(=O)CSc2nc3ccccc3s2)c1C", "max activity": "-17.4%"},
      {"smiles": "C[C@H](CO)N1C[C@H](C)[C@H](CN(C)C(=O)Nc2cccc3ccccc23)OCCCC[C@H](C)Oc2ccc(NC(=O)CCC(F)(F)F)cc2C1=O", "max activity": "78.9%"},
      {"smiles": "N#C[C@H]1[C@@H](c2ccc(C3=CCCCC3)cc2)[C@H](CO)N1C(=O)c1ccccn1", "max activity": "74.4% [at 12 µM]"},
      {"smiles": "COCCOc1cc(NCc2ccccc2)c2ncn(C(C)C)c2c1", "max activity": "-9.83% [at 0.1 µM]"}
    ]}
  ]
}
